Whole data set: some 35,000 sequences, median “fluorescence intensity (a.u.)” near 10,000, cut for the highest 2% near 52,000. For the sample, the highest values were picked, then their nearest neighbours and some sequences at random.

This test addresses T1, OsWOX13 (Oryza sativa, UniProt Q5QMM3 1-267).
T1 sequence: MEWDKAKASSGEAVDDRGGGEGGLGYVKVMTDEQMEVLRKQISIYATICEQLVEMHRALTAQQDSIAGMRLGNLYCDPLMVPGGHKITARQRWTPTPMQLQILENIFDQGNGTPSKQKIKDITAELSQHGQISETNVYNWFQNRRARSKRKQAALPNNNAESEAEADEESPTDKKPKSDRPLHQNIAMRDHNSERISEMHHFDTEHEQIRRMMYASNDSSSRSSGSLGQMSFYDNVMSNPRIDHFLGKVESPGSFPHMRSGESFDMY
Briefly: protein-binding microarray (RPBM); PBS, 2% BSA, 51.3 ng/ul salmon testes DNA, 50 uM zinc acetate, 200 nM TF, 25 C, 1 h; high values mean tight binding. To be noted: protein: recombinant; tags: N-terminal polyhistidine and DsRed monomer fusion (pET32a); label: CyDye5-dUTP incorporated in the synthesized complementary strand; 3' TTTTT single-stranded linker to array surface; dsDNA, one strand shown. In a few lines:
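Transcription factors, each fused N-terminally to a polyhistidine tag and DsRed, were expressed in E. coli BL21-CodonPlus and purified on Ni–NTA. A custom Agilent array was made double-stranded by primer extension with Cy5-dUTP and blocked with 2% BSA. It was incubated with 200 nM protein in PBS, 2% BSA, salmon testes DNA and 50 µM zinc acetate at 25 °C for 1 h, then washed. The binding signal is per-feature fluorescence intensity (arbitrary units) read on an Axon 4000B scanner.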
On to “GATGATTTGATTAGATTAGGTTAGGTTTGTTATTCACCTACGGAGTCACCTAGTGCAG”, for which the binding signal is 65500 fluorescence intensity (a.u.).
With “TTATAACACAAATAATATAATAGATATATAGACTGTTGTCCGGAGTCACCTAGTGCAG”, the binding signal is 3650 fluorescence intensity (a.u.).
The result for “TCCTAATTGTACAATTAATTAAATTAAGTACAGTCCTATGCGGAGTCACCTAGTGCAG” reads 53000 fluorescence intensity (a.u.); that for “GATAATGGCCCTTAAATTGATTGCAACTCACGGTGATACACGGAGTCACCTAGTGCAG”, 44800 fluorescence intensity (a.u.).
On to “TGGAGGGATTTGATTTGGAAAGGATTTGGATTCGGGATTGCGGAGTCACCTAGTGCAG”, for which the binding signal was 3870 fluorescence intensity (a.u.).
To “GTTAACGACCAAAATTGGTAGCATCGACACCTCCCTGGGCCGGAGTCACCTAGTGCAG” belongs 4240 fluorescence intensity (a.u.); to “TGCTAATAAATCTTGATTTGTTTCACATAGAAGCTGCATCCGGAGTCACCTAGTGCAG”, 26400 fluorescence intensity (a.u.).
In the case of “TGTGAGTGATCAAATAATTGATCATAATTTTCTATCGATTCGGAGTCACCTAGTGCAG”, the binding signal is 37500 fluorescence intensity (a.u.).
Regarding “TATAATTTAAATTTAACTAAATTAATGGTATTACAGATGTCGGAGTCACCTAGTGCAG”, the binding signal was 58500 fluorescence intensity (a.u.).
“CCCTAAATTTCCGCGAAATCAGCAACCGAACACAGATTAGCGGAGTCACCTAGTGCAG”: the binding signal is 7110 fluorescence intensity (a.u.).
Consider “CTGATTAAGATCACTAATTGATCTGTCCACATTGCATCCTCGGAGTCACCTAGTGCAG”, for which the binding signal is 54800 fluorescence intensity (a.u.).
In the case of “GTAATTGGGAGGGAATTTCTCCTTTACTTCGCCTAAACAACGGAGTCACCTAGTGCAG”, the binding signal was 14100 fluorescence intensity (a.u.).
For “ATAGTATATGATGGATGAGATGGATGCATAGATGGATTGGCGGAGTCACCTAGTGCAG”, the binding signal was 3330 fluorescence intensity (a.u.).
For “ACATTAACAAACTCTATCTTAACATTTAGATGCAAGAGCCCGGAGTCACCTAGTGCAG”, the binding signal was 3790 fluorescence intensity (a.u.).
Consider “TGCACGCTAATTTGCCTTGCTGCTGCTGCTACTAGGGCGGCGGAGTCACCTAGTGCAG”, for which the binding signal is 4920 fluorescence intensity (a.u.).
Turning to “ATACACCAGTTGATTATAATGACAGTGATATTATGGTGGACGGAGTCACCTAGTGCAG”, the binding signal is 17800 fluorescence intensity (a.u.).
On to “ATGGTTGATTGCTTGATCAAGGCATGCATCACTTGCTATGCGGAGTCACCTAGTGCAG”, for which the binding signal is 55800 fluorescence intensity (a.u.).
As to “TTAATTGTTTTATCCTATTAATTGGTAGAAGCGGTATTTTCGGAGTCACCTAGTGCAG”, the binding signal is 26700 fluorescence intensity (a.u.).
With “TGGATTGAGATATTTATTTATGATGATCACATCTGCACCTCGGAGTCACCTAGTGCAG”, the binding signal is 9980 fluorescence intensity (a.u.).
To “TTGATTGATGGGTAGTAAGGAAACCTTTTGAATGAGTGGTCGGAGTCACCTAGTGCAG” belongs 64700 fluorescence intensity (a.u.); to “ACATTCATATTGATGTTAATGATTCTAGACATATATATCTCGGAGTCACCTAGTGCAG”, 4710 fluorescence intensity (a.u.); to “CGTGAGTGAAATTTTAATTACGTGTACATATAGGGGAGTACGGAGTCACCTAGTGCAG”, 20500 fluorescence intensity (a.u.).
With “ATTTAACGTCATTTATAAACATATACTAGATACTAGTAATCGGAGTCACCTAGTGCAG”, the binding signal was 3890 fluorescence intensity (a.u.).
As for “TTGATTGTGAATTTATAATGTTTGGATATAATGATTACTTCGGAGTCACCTAGTGCAG”, the binding signal is 34500 fluorescence intensity (a.u.).
For the sequence “CTGACTGGCTCTGATTAATTAATTGATGATCGATCGAGCGCGGAGTCACCTAGTGCAG”, the binding signal is 49800 fluorescence intensity (a.u.).
With “CGATCAATCTCTCTTTATTTATTTGCAGATCGATCAACCTCGGAGTCACCTAGTGCAG”, the binding signal was 5760 fluorescence intensity (a.u.).
Turning to “ATTAATTAATTAATTAATTAATTAATACTCCTCTCTTCCACGGAGTCACCTAGTGCAG”, the binding signal was 65500 fluorescence intensity (a.u.).
“ATCAAATCATATGTTAGATTGATCCTTCAATTAGTTAATTCGGAGTCACCTAGTGCAG”: the binding signal was 24400 fluorescence intensity (a.u.).
The result for “TTAATTGATTTAGTTGGTGACCTTATATCTTGTTTAGATACGGAGTCACCTAGTGCAG” reads 60600 fluorescence intensity (a.u.); that for “GTTTATTTGGGCCTGATTGGCACAGATGGTAGTGCCATGTCGGAGTCACCTAGTGCAG”, 31700 fluorescence intensity (a.u.).
Turning to “TTGCTGATTGTGAATGGTGGGTGCAAGGATACACTTTTCGCGGAGTCACCTAGTGCAG”, the binding signal was 23900 fluorescence intensity (a.u.).
Consider “AGTATAATTATGTTTAGAATGGATTAATTGTAATGTAAAGCGGAGTCACCTAGTGCAG”, for which the binding signal is 38600 fluorescence intensity (a.u.).
With “AACACATTGGATTGATTGATCTGTCGCGGAACAGATTGACCGGAGTCACCTAGTGCAG”, the binding signal is 52300 fluorescence intensity (a.u.).
Take “TGCTAATGGACTTATTACTTTTGCTTGCTTTAATTTTGCCCGGAGTCACCTAGTGCAG”: the binding signal is 14600 fluorescence intensity (a.u.).
With “ATACTTGATTTAAAATGAAAACATAGACAAATGTATGGTACGGAGTCACCTAGTGCAG”, the binding signal was 23800 fluorescence intensity (a.u.).
For “TTCAATTGATTATGAACTGCTTGTACTCTAATCAATGGTACGGAGTCACCTAGTGCAG”, the binding signal is 55800 fluorescence intensity (a.u.).
As for “TGCTGGTTGATTGATTGATTGATGGACAAATAGGTAGATGCGGAGTCACCTAGTGCAG”, the binding signal is 56300 fluorescence intensity (a.u.).
In the case of “CACAGACACATTTGGTTAATTACATACCTTGTACACTTCACGGAGTCACCTAGTGCAG”, the binding signal was 6260 fluorescence intensity (a.u.).
In the case of “CAAAATTATCTAATTGATGACTATTTCTAAATACACATCACGGAGTCACCTAGTGCAG”, the binding signal is 41800 fluorescence intensity (a.u.).
On to “ATATAGTTACCAAAATTTGACAGCAAACTAAATGTAGCCACGGAGTCACCTAGTGCAG”, for which the binding signal is 7890 fluorescence intensity (a.u.).
Consider “ATTTTAAATTTATTATATGATGATTAATTTGGGAATGAGGCGGAGTCACCTAGTGCAG”, for which the binding signal is 28400 fluorescence intensity (a.u.).
Regarding “TGAAAATGATGTCAATCAAACATGAGTGGGGCCTGCTTTGCGGAGTCACCTAGTGCAG”, the binding signal is 38500 fluorescence intensity (a.u.).
Consider “TATTAATTTGTAATTAATATTGAATAACGCTGCGTGAGTACGGAGTCACCTAGTGCAG”, for which the binding signal was 45900 fluorescence intensity (a.u.).
Take “TTTGTTGATTTGTTTTGGTTGGATTGATCTGTCGCTTATACGGAGTCACCTAGTGCAG”: the binding signal was 25500 fluorescence intensity (a.u.).
Take “TATGTAATTATTATTTATTTTATTGTGATTTGATTCATCACGGAGTCACCTAGTGCAG”: the binding signal is 31400 fluorescence intensity (a.u.).
The result for “ACTTTTCAGTTACATCATCTCTAATTTCAATTGAAATCCACGGAGTCACCTAGTGCAG” reads 7120 fluorescence intensity (a.u.).
